The values that follow come from PubChem BioAssay (Tox21).

Results filed as inconclusive are left out. Active and inactive are the calls of the source. The call rests on the fitted dose curve; in most records, active means well fitted cell-killing curve with a large enough effect in the repeat runs; inconclusive means weak or mixed curves, or effect the other way; inactive means flat fitted curve, though single readings scatter.
On the % scale 0 is the no-effect control and ±100 the full control effect; potency means the concentration at half of the fitted maximal effect.

The first test in a line: cAMP Responsive Elements (CRE) small molecule antagonists, cell-based qHTS assay: qHTS cell viability counter screen (AID 2060913). Further: nearly all actives have a fitted effect of over 40% in size. The note with it: CRE-bla HEK293T viability, CellTiter-Glo luminescence, 5 h; series mostly up to 92.4 µM; viability change, negative = cytotoxic: at the top concentration. The method in brief:
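CRE-bla HEK293T cells (2,000/well, 18 h) given compound plus NKH477 0.25 uM final for 3 h at 37C; viability counter-screen by CellTiter-Glo luminescence in same wells after 30 min.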
(In qHTS, concentration-response curves come from the screen itself.)
`Cc1cccc2c1cc1ccc3cccc4ccc2c1c34`: the “viability change, negative = cytotoxic” value was -0.428% (inactive).
For the compound `OC(C#CCN1CCCC1)(c1ccccc1)c1ccccc1`, the “viability change, negative = cytotoxic” value was 0.787% [at 42.5 µM] (inactive).
`CC(C)OB(OC(C)C)OC(C)C`: the Potency entry was “inactive”.
In the case of `Cc1ccc(N)nc1`, the “viability change, negative = cytotoxic” value was 8.33% (inactive).
Turning to `CCCCCCCCCCCCCC`, the “viability change, negative = cytotoxic” value is -3.17% (inactive).
In the case of `CCCCCCCCCCCCCCCCCC(=O)OCC(CC)CCCC` (centres undefined), the “viability change, negative = cytotoxic” value is -0.32% (inactive).
Still for that read-out and setting: for `C=COCC1CCC(CO)CC1` (centres undefined) the value was -0.865% (inactive).
As to `CCCCCCCCCCC1CO1` (centres undefined), the “viability change, negative = cytotoxic” value was 1.09% (inactive).
Consider `CCN(CC)CCOc1ccc2c(c1)C(=O)c1cc(OCCN(CC)CC)ccc1-2`, for which the “viability change, negative = cytotoxic” value was -6.52% [at 42.5 µM] (inactive).
On to `CCc1cc(SCc2sc(-c3ccc(C(F)(F)F)cc3)nc2CN2CCN(c3ccc(OC)cc3)CC2)ccc1OCC(=O)O`, for which the Potency was 54.5 µM (active).
As for `CC(C)NCC(O)c1ccc(NS(C)(=O)=O)cc1` (centres undefined), the “viability change, negative = cytotoxic” value is -5.48% (inactive).
Still for that read-out and setting: for `O=C(O)c1ccccc1Nc1cc(Cl)ccc1C(=O)O` the value was -0.998% [at 18.9 µM] (inactive); for `CCOc1ccc(NC(C)=O)cc1N`, -5.96% (inactive); for `ClC(Cl)(Cl)c1ccc(C(Cl)(Cl)Cl)cc1`, -6.95% (inactive).

A further test is described as follows: cAMP Responsive Elements (CRE) small molecule agonists, cell-based qHTS assay: qHTS cell viability counter screen (AID 2060914).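 Further: viability read after 3 h of compound exposure; nearly all actives have a fitted effect of over 50% in size.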 The note with it: CRE-bla HEK293T viability, CellTiter-Glo luminescence, 5 h; series mostly up to 92.4 µM; activity change, negative = cytotoxicity: at the top concentration. The method, boiled down:
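Cells are seeded and incubated 18 h, treated with compounds in DMSO for 3 h, read for the bla reporter, then given CellTiter-Glo; luminescence is measured after 30 min at room temperature.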
As to `Cc1cc(-n2nc3ccc(Cl)cc3n2)c(O)c(C(C)(C)C)c1`, the “activity change, negative = cytotoxicity” value was -6.57% [at 42.5 µM] (inactive).
`CC(C)(C)C(=O)OCOC(=O)[C@@H]1N2C(=O)[C@@H](NC(=O)[C@H](N)c3ccccc3)[C@H]2SC1(C)C`: the “activity change, negative = cytotoxicity” value was 5.6% [at 42.5 µM] (inactive).
Still for that read-out and setting: the value for `CC(C)(C)OC(=O)c1cccc(N)c1` was 1.92% (inactive).
As for `C[N+](C)(C)CCO`, the Potency entry was “inactive”.
On to `CCCCCCCC/C=C\CCCCCCCC(=O)OCCO`, for which the “activity change, negative = cytotoxicity” value is -1.94% (inactive).
`CCCC(C)CCC(C)=O` (centres undefined): the “activity change, negative = cytotoxicity” value is -0.0763% (inactive).
As for `CC(=O)NNC(C)=O`, the “activity change, negative = cytotoxicity” value is 2.52% (inactive).
`C=CCNC(N)=S`: the Potency entry is “inactive”.
Consider `C=CC(=O)OCCCC`, for which the Potency result was “inactive”.
For `CC(=O)CC(=O)Nc1ccccc1C`, the Potency entry is “inactive”.
Take `O=C(O)/C=C/c1cnc[nH]1`: the “activity change, negative = cytotoxicity” value is 9.85% (inactive).
On to `Cc1ccccc1C#N`, for which the “activity change, negative = cytotoxicity” value was -0.963% (inactive).
With `CCCCCC=CCC=CCCCCCCCC(=O)OCC`, the “activity change, negative = cytotoxicity” value was 2.21% [at 42.5 µM] (inactive).
On to `c1ccc2n[nH]nc2c1`, for which the Potency result is “inactive”.
As to `CCCC(=O)O`, the Potency result was “inactive”.
On to `CN(C)CCOCCO`, for which the “activity change, negative = cytotoxicity” value was 2.11% (inactive).
On the same count and under the same terms, the value for `CNC(C)=O` was 12.2% (inactive).
In the case of `O=NO`, the Potency result is “inactive”.
Consider `CC(=O)OCC(=O)[C@@]12N=C(C)O[C@@H]1C[C@H]1[C@@H]3CCC4=CC(=O)C=C[C@]4(C)[C@H]3[C@@H](O)C[C@@]12C`, for which the Potency entry was “inactive”.
Regarding `O=C(O)c1nc(Cl)c(Cl)c(Cl)c1Cl`, the “activity change, negative = cytotoxicity” value is 10.4% (inactive).
Turning to `CCCCCCNC(=O)n1cc(F)c(=O)[nH]c1=O`, the “activity change, negative = cytotoxicity” value was -7.25% [at 42.5 µM] (inactive).
`CCOC(=O)N1CCC(=C2c3ccc(Cl)cc3CCc3cccnc32)CC1`: the Potency entry was “inactive”.
As to `Cc1ccc(C)c([N+](=O)[O-])c1`, the “activity change, negative = cytotoxicity” value is -0.455% (inactive).
On to `CCCCCCCCCCCCCO`, for which the Potency result was “inactive”.
Regarding `Cc1[nH]c(=O)c(C#N)cc1-c1ccc2nccn2c1`, the “activity change, negative = cytotoxicity” value was 1.81% [at 42.5 µM] (inactive).
Still for that read-out and setting: the value for `COc1cc2c(cc1OC)C(C(C(=O)N(CCc1ccc(OC)c(OC)c1OC)CCc1ccc(OC)c(OC)c1OC)c1ccccc1)=NCC2` (centres undefined) was -10.7% [at 42.5 µM] (inactive); that for `Cc1cccc2c1cc1ccc3cccc4ccc2c1c34` was 2.05% (inactive); that for `OC(C#CCN1CCCC1)(c1ccccc1)c1ccccc1` was 9.1% [at 42.5 µM] (inactive).
As for `CC(C)OB(OC(C)C)OC(C)C`, the Potency result is “inactive”.
`Cc1ccc(N)nc1`: the “activity change, negative = cytotoxicity” value is 4.71% (inactive).
For the compound `CCCCCCCCCCCCCC`, the “activity change, negative = cytotoxicity” value was -1.98% (inactive).
Take `CCCCCCCCCCCCCCCCCC(=O)OCC(CC)CCCC` (centres undefined): the “activity change, negative = cytotoxicity” value was 3.57% (inactive).
For `C=COCC1CCC(CO)CC1` (centres undefined), the “activity change, negative = cytotoxicity” value was -0.545% (inactive).
Turning to `CCCCCCCCCCC1CO1` (centres undefined), the “activity change, negative = cytotoxicity” value was 4.56% (inactive).
Consider `CCN(CC)CCOc1ccc2c(c1)C(=O)c1cc(OCCN(CC)CC)ccc1-2`, for which the “activity change, negative = cytotoxicity” value is -5.34% [at 42.5 µM] (inactive).
Consider `CCc1cc(SCc2sc(-c3ccc(C(F)(F)F)cc3)nc2CN2CCN(c3ccc(OC)cc3)CC2)ccc1OCC(=O)O`, for which the Potency is 61.1 µM (active).
Turning to `CC(C)NCC(O)c1ccc(NS(C)(=O)=O)cc1` (centres undefined), the “activity change, negative = cytotoxicity” value was 1.39% (inactive).
For the compound `O=C(O)c1ccccc1Nc1cc(Cl)ccc1C(=O)O`, the activity change, negative = cytotoxicity was 0.206% [at 18.9 µM] (inactive).
The same measure, in the same setting: for `CCOc1ccc(NC(C)=O)cc1N` the value was 1.34% (inactive).
With `ClC(Cl)(Cl)c1ccc(C(Cl)(Cl)Cl)cc1`, the “activity change, negative = cytotoxicity” value was -5.6% (inactive).
